# The supplement of paper PMC11001985
# Unmarked numbers belong to inactive results.
# Target: TTYH3 (lysine site: K340) (UniProt Q9C0H2)
# Test: lysine labeling ratio R10:1 (500 µM / 50 µM probe), SILAC-ABPP in living cells; higher = lower intrinsic lysine reactivity toward the probe, active = 2 or less
# Details: HeLa; probe concentrations 500 vs 50 µM
# Experimental: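 Living HeLa cells (SILAC light/heavy) in PBS at room temperature were labeled with 50 µM versus 500 µM of the lysine-reactive, reductant-cleavable probe OPA-S-S-alkyne (SILAC labeling time not stated). Probe-modified peptides were CuAAC-biotinylated, captured on neutravidin and eluted with DTT/IAA, then quantified by LC-MS/MS. R = median peptide ratio per lysine (500/50 µM), combined over 3 forward and 3 reverse SILAC replicates. Ratios are capped at 20; R < 2 = hyper-reactive.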
# Sequence of TTYH3 (lysine site: K340) (Q9C0H2 whole entry): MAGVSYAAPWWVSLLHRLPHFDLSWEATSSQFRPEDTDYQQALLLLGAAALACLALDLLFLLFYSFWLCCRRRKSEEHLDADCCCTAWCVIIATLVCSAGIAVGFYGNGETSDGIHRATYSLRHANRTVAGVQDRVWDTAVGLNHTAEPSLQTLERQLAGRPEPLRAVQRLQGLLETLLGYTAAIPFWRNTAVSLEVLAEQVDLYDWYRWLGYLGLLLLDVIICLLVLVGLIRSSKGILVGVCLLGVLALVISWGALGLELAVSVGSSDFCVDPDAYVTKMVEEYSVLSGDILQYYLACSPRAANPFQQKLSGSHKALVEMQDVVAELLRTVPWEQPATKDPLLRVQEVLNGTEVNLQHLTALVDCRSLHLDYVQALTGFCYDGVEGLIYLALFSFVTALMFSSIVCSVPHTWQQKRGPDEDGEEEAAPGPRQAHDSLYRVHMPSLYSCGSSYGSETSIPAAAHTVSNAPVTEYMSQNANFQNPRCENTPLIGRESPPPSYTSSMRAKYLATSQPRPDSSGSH
row,SMILES,lysine labeling ratio R10:1
1,C#CCNC(=O)CCSSCCC(=O)NCCc1ccc(C=O)c(C=O)c1,2.27
